High-throughput results (PubChem)
ADAM10 inh: inhibitors of human ADAM10. inhibition, % at 7 µM. AID 720582. actives 0.62% (n = 370,000). recombinant ADAM10, EDANS/DABCYL FRET peptide cleavage, 3 h. O14672;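 active = inhibition above a per-campaign cutoff equal to the mean of compounds falling between control-based bounds plus 3 SD, cut at about 20% in these data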
ADAM17 inh: ADAM17 inhibition, QFRET primary screen; inhibition, % at 6.95 µM; recombinant ADAM17, EDANS/DABCYL FRET peptide cleavage; P78536; actives 0.83% (n = 370,000); AID 720648;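 active = inhibition above the mean of compounds lying between control limits plus 3 SD, set per campaign, cut at about 8.5% in these data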
PLCg1 inh: PLC-gamma1 (human) inhibition, primary screen; purified PLC-gamma1, fluorogenic substrate, fluorescence; AID 720700; inhibition, % at 12.2 µM; P19174; actives 0.84% (n = 370,000); in the data active = inhibition above about 9.5%
PLC-beta3 inh: PLC-beta3 (human) inhibition, primary screen; Q01970; Purified PLC-beta3, fluorogenic substrate, fluorescence; inhibition, % at 12.2 µM; actives 0.18% (n = 370,000); AID 720704
KLK7 zymogen act: activates the human kallikrein-7 zymogen; actives 0.9% (n = 370,000); activation, % at 7 µM; AID 652039; P49862; purified proKLK7, EDANS-DABCYL substrate fluorescence; 100% is mature enzyme control, 0% vehicle;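 active = activation above the mean of all tested compounds plus 3 SD, computed per campaign excluding outliers beyond control limits, cut at about 13% in these data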
PLCgamma1 ctr: counter-screen for PLC-beta3 inhibitors: inhibitors of human PLC-gamma1; shares compounds with PLCg1 inh; purified PLC-gamma1, fluorogenic substrate, fluorescence; inhibition, % at 12.3 µM; actives 3.1% (n = 3,300); AID 743258; in the data active = inhibition above about 9.5%
PLCb3 confirm: confirmation of human PLC-beta3 inhibitors; shares compounds with PLCg1 inh; purified PLC-beta3, fluorogenic substrate fluorescence; inhibition, % at 12.3 µM; actives 1% (n = 3,300)
Numbers stand for hits; i = inactive; nt = no result given. This is a sample that favours compounds with a hit; in the whole collection about 2.9% have one here. Cut-off read from the data, not from the text of the source, unless noted: active = inhibition above about 11%; inactive = the rest.

SMILES	ADAM10 inh	ADAM17 inh	PLCg1 inh	PLC-beta3 inh	KLK7 zymogen act	PLCgamma1 ctr	PLCb3 confirm
Cc1nc(C(F)(F)F)ccc1C(=O)N1CCCCCC1(C)C(=O)NCC(C)C (stereo not given)	i	i	15.5	i	i	i	i
O=C(COC(=O)CCc1nc2ccccc2s1)Nc1cccc(S(=O)(=O)N2CCOCC2)c1	i	i	11	i	i	i	i
O=C(NC(=S)Nc1ccc(S(=O)(=O)Nc2nccs2)cc1)c1ccccc1	i	i	i	i	i	nt	nt
CCc1cccc(CC)c1NC(=O)COC(=O)c1cccc(S(=O)(=O)N2CCc3ccccc3C2)c1	i	i	i	i	i	nt	nt
O=C(Nc1ccccc1N1CCN(C(=O)c2ccc(Cl)cc2)CC1)c1cccc(F)c1	i	i	12	i	i	i	i
CCCCN(C)c1c(C)nc2ccc(C(=O)Nc3cc(-c4ccccc4)ccc3OC)cn12	i	i	i	i	i	nt	nt
Cc1cc(/C=C(\C#N)C(=O)Nc2ccc(Cl)cc2)c(C)n1-c1ccc(N2CCOCC2)c([N+](=O)[O-])c1	i	i	13.6	i	i	i	i
Cc1ccc(CN2CCCCC(NC(=O)c3ccccc3)C2=O)cc1 (stereo not given)	i	i	i	i	i	nt	nt
CC1(C)O[C@@H]2[C@H](O1)[C@@H](CO)O[C@H]2n1cc(Br)c(=O)[nH]c1=O	i	i	14	i	i	i	i
CC(C)C(OC(=O)c1cc2c(s1)CCCCC2)C(=O)NC(N)=O (stereo not given)	i	i	18	i	i	i	i
CCC(=O)Nc1cccc(C2=NOC3(C2)C[C@@H](C(N)=O)N(C(=O)COc2ccc(Cl)cc2)C3)c1 (stereo not given in full)	i	i	i	i	i	nt	nt
O=C(Nc1cccc(Cl)c1)Nc1cccc(Cl)c1	i	i	i	i	i	nt	nt
O=C(NNC(=O)c1ccc(F)cc1)c1ccncc1	i	i	11	i	i	i	i
COCCNC(=O)c1onc(CSc2ccccn2)c1C(=O)NCCOC	i	i	i	i	i	nt	nt
Nc1cnc(CNc2ccccc2Cl)cn1	i	i	i	i	i	nt	nt
COC(=O)N1C[C@H](OC)[C@H]2C[C@@H]1c1ccccc1O2	i	i	i	i	i	nt	nt
Cn1c(NCCCN2CCOCC2)nc2c1c(=O)n(Cc1ccc(Cl)cc1Cl)c(=O)n2C	i	i	12	i	i	i	i
O=C(N=C1SC2CS(=O)(=O)CC2N1c1ccc(F)cc1F)C1CC1 (stereo not given)	i	i	i	i	i	nt	nt
O=C1CC(N2CCN(Cc3ccccc3)CC2)C(=O)N1c1ccccc1 (stereo not given)	i	i	11	i	i	i	i
Cc1cccc(NC(=S)N(Cc2cccc(Br)c2)CC2CCC(C(=O)O)CC2)c1 (stereo not given)	i	i	10.9	i	i	i	i
COc1ccc(C2CC(=O)C(c3ccc(Cl)c(Cl)c3)=CN2Cc2ccccc2)cc1 (stereo not given)	i	i	i	i	i	nt	nt
O=C1Nc2ccccc2C(=O)N(Cc2ccccc2)C1C(=O)NC1CC1 (stereo not given)	i	i	i	i	i	nt	nt
COc1ccc(COC(=O)Oc2ccc(CNC(C)=O)cc2OC)c([N+](=O)[O-])c1	i	i	i	i	i	nt	nt
O=C1c2ccccc2C(=O)N1Cc1cccnc1	i	i	12	i	i	i	i
O=C(O)CCCNS(=O)(=O)c1ccc(F)cc1	i	i	9.7	i	i	i	i
SMILES	ADAM10 inh	ADAM17 inh	PLCg1 inh	PLC-beta3 inh	KLK7 zymogen act	PLCgamma1 ctr	PLCb3 confirm
CCOc1ccc(NC(=O)c2cccc(NC(=O)c3ccccc3)c2)cc1	i	i	11	i	i	i	i
COC(=O)[C@]12C[C@H](CC(=O)N3CCN(C(=O)c4ccco4)CC3)C(=O)N(Cc3cccc4ccccc34)C1=C[C@H](COCc1ccccc1)O[C@@H]2C	i	i	i	i	i	nt	nt
CCN(CC)C1CCN(C(=O)c2cc(COc3ccccc3SC)on2)C1 (stereo not given)	i	i	10	i	i	i	i
O=C(NCc1ccccc1)c1cc(C2CCCCN2S(=O)(=O)c2cccc3cccnc23)on1 (stereo not given)	i	i	i	i	i	nt	nt
COC(=O)C1=C(N)Oc2cc(C)n(Cc3cccnc3)c(=O)c2C1c1cccc(OC)c1OC (stereo not given)	i	i	9.7	i	i	i	i
C[C@H](CO)N1C[C@H](C)[C@@H](CN(C)C(=O)Nc2ccccc2)Oc2c(NS(=O)(=O)c3ccc(F)cc3)cccc2C1=O	i	i	i	11	i	i	i
C[C@H]1CN=C2N(CCNC(=O)CCC3CCCCC3)[C@H](Cc3ccc(O)cc3)CN21	i	i	i	i	i	nt	nt
COC(=O)[C@]12C[C@H](CC(=O)NCc3ccc(OC)c(OC)c3)C(=O)N(Cc3ccc(Cl)cc3Cl)C1=C[C@H](COCc1ccccc1)O[C@@H]2C	i	i	i	i	i	nt	nt
COc1cccc(C(=O)Nc2cccc(C(=O)N3CCOCC3)c2)c1	i	i	i	i	i	nt	nt
N#CC(C#N)=C1C=C2C=C(N3CCOCC3)CCC2CC1 (stereo not given)	i	i	i	i	i	nt	nt
O=C(Nc1ccc(Cl)c(C(F)(F)F)c1)c1ccncc1	i	i	i	i	i	nt	nt
C=CCNC(=O)CN1CCC(c2nc3cc(C)c(C)cc3[nH]2)CC1	i	i	12	i	i	i	i
CC1CN(CCCCOc2ccc(F)cc2)CC(C)O1 (stereo not given)	i	i	i	i	i	nt	nt
O=c1cc(SCc2ccccc2)nc[nH]1	i	i	12	i	i	i	i
CCOC(=O)C1CCN(Cc2ccc(O)c(OC)c2)CC1	i	i	12	i	i	i	i
CN(NS(=O)(=O)c1ccccc1)C(=O)c1ccccc1	i	i	12.1	i	i	i	i
CCN(CC)C(=O)c1nc(-c2cccc3ccccc23)no1	i	i	i	i	i	nt	nt
COc1ccc(N2C(=O)C3CCCN3C2c2ccccc2OC)cc1 (stereo not given)	i	i	i	i	i	nt	nt
CCOC(=O)CSc1nnc(NC(=O)c2cccc([N+](=O)[O-])c2)s1	i	i	i	13	i	i	i
CCCCCCCCN1C(=O)[C@H](CC(=O)N2CCN(C(=O)c3ccco3)CC2)C[C@@]2(C(=O)OC)CCCCC=C12	i	i	i	i	i	nt	nt
COc1ccccc1NC(=O)C(=N\O)/C(C)=N/O	i	i	11	i	i	i	i
COc1ccc(C2(c3ccc(OC)cc3)NC(=O)N(CC(=O)Nc3ccc(C(=O)N(C)C)cc3)C2=O)cc1	i	i	i	i	i	nt	nt
O=C1CCCC2=C1C(c1ccc(Br)cc1)c1c([nH]c(=S)[nH]c1=O)N2 (stereo not given)	i	i	i	i	i	nt	nt
Cc1cc(NC(=O)CSc2nnc(-c3cccs3)n2N)no1	i	i	9.9	i	i	i	i
Fc1ccccc1NC(=S)N1CCN(c2ccccn2)CC1	i	i	10	i	i	i	i
Nc1nc(SCC(=O)Nc2cccc([N+](=O)[O-])c2)n[nH]1	i	i	i	i	i	nt	nt
